Results reported in PubChem BioAssay AID1305 (SRMLSC, 2008).
Fewer than 10 of roughly 1,200 compounds were called active. These entries were drawn from the full list. Unmarked numbers belong to inactive results. No rule for the calls is given here.

Test: 5-FOA growth of efflux-deficient control yeast, dose response, counter-screen for RAM network inhibitor project, S. cerevisiae, OD615 (AID 1305);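 also: plate controls were vehicle for no effect and reference inhibitor for full effect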
Settings: S. cerevisiae efflux-deficient reporter strain, 5-FOA growth OD615, 2 days, active compounds read high; at 100 µM unless noted

Row | Compound | max inhibition
1 | CCC(C)(C)c1ccc(Oc2ccc(NC(=O)COC(=O)C3=COCCO3)cc2)cc1 | 1.41%
2 | Cc1ccccc1CSCCNC(=O)c1ccc(N(C)S(=O)(=O)c2ccccc2)cc1 | 3.2%
3 | Fc1ccc(-n2c(Cc3ccccc3)nnc2SCc2nc(-c3ccc(Cl)cc3)no2)cc1 | 1.1% [setting not given]
4 | COCCN(C(=O)C(C)C)c1nnc(-c2ccc(C(C)(C)C)cc2)s1 | 1.87% [at 50 µM]
5 | COc1ccc(/C=C(\NC(=O)c2ccc(OCC(C)C)cc2)C(=O)OCc2ccco2)cc1 | 3.48%
6 | O=C(COC(=O)/C(=C/c1cccs1)c1cccs1)NCc1ccccc1Cl | 1.81% [at 25 µM]
7 | Cc1c(N=Nc2ccc(N(C)C)cc2)c(=O)n(-c2ccccc2)n1C | 20%
8 | CN(C)S(=O)(=O)c1cccc(NC(=O)COC(=O)C2(c3ccccc3F)CCCC2)c1 | 1.8% [at 50 µM]
9 | CCOC(=O)c1sc2nc(CSCC(=O)OCc3ccc(C(=O)OC)o3)[nH]c(=O)c2c1C | 2.47% [at 50 µM]
10 | CCN=C1S/C(=C\c2cc(Br)ccc2OCC(=O)OCC)C(=O)N1CC | 3.82% [at 50 µM]
11 | Cc1cccc(-n2c(SCC(=O)Nc3cccc(S(=O)(=O)NC4=NCCCCC4)c3)nc3ccccc3c2=O)c1C | 2.12% [setting not given]
12 | c1ccc(-c2csc(N3CCc4ccccc4C3)n2)cc1 | 4.47%
13 | O=C(COC(=O)/C=C/c1nc2ccccc2s1)Nc1ccccc1Oc1ccccc1 | 1.95% [at 1.563 µM]
14 | O=C(OCc1ccc(Br)cc1)c1cccc(-c2nnc(-c3ccccc3)o2)c1 | 3.97% [at 50 µM]
15 | CC(=O)c1c(Nc2ccccc2)sc(C(=O)c2ccccc2)c1C | 4.16% [at 50 µM]
16 | CCCSc1nc(NCc2ccco2)c2c3c(sc2n1)COC(C)(CC)C3 (centres undefined) | 4.05% [at 50 µM]
17 | Cc1ccc(NC2=C(Cl)C(=O)OC2OC(=O)c2ccccc2C)cc1 (centres undefined) | 1.91% [at 50 µM]
18 | Cc1cc(C)cc(NC(=O)CSCc2cnn(-c3ccccc3)c2-n2cccc2)c1 | 6.62%
19 | COC(=O)CCCCCN1C(=O)NC(c2ccc(-c3ccccc3)cc2)C(C(=O)OCc2ccccc2)=C1C (centres undefined) | 4.42% [at 25 µM]
20 | O=C(NCc1ccccc1)C1=C[C@@H](c2ccc(C(F)(F)F)cc2)C[C@@H](OCc2ccc(CO)cc2)O1 | 3.48%
21 | Cc1ccc(N=Nc2c(C)[nH]n(-c3ccccc3)c2=O)cc1 | 1.87% [at 50 µM]
22 | COC(=O)c1sccc1NC(=O)c1csc2c1CCCC2 | 4.49% [at 25 µM]
23 | CC(O)C(NS(=O)(=O)c1ccc(Cl)cc1)C(=O)OCc1cc([N+](=O)[O-])cc2c1OCOC2 (centres undefined) | 1.67%
24 | COc1ccc(Cl)cc1NC(=O)NC(C)C(C)(C)C (centres undefined) | 1.97% [setting not given]
25 | CCOC(=O)CC(=O)CSc1nc(-c2ccccc2)cc(-c2ccc(Cl)cc2)c1C#N | 1.73% [setting not given]

Row | Compound | max inhibition
26 | C=CCOC(=O)C1=C(C)NC(SCC(=O)OCC)=C(C#N)C1c1ccc(C)cc1 (centres undefined) | 4.12%
27 | CCCCn1ccnc1C(=O)c1cccc(S(=O)(=O)N2c3ccccc3CC2C)c1 (centres undefined) | 3.37%
28 | CN(c1ccccc1)c1ccc(/C=c2\s/c(=C(/C#N)C(=O)C(C)(C)C)n(Cc3ccco3)c2=O)cc1 | 4.2% [at 25 µM]
29 | N/C(Cc1ccc([N+](=O)[O-])cc1)=N\OC(=O)COc1ccc2ccccc2c1 | 1.6%
30 | COc1ccc(/C(C)=N/Nc2cc(C(F)(F)F)ccc2Cl)c(OC)c1 | 2.82%
31 | Cc1cc2ccccc2n1CCNC(=O)COc1ccc2ccccc2c1 | 4.22%
32 | N#C/C(=C\C1=C(N2CCOCC2)C(=C\c2ccccc2)/CC1)C(=O)Nc1ccccc1F | 1.39% [setting not given]
33 | COc1ccc(O[C@H]2C=C[C@@H](c3ccccc3)O[C@@H]2CO/N=C/C[C@@H]2C=C[C@H](OC(C)=O)[C@@H](COC(C)=O)O2)cc1 | 1.15% [setting not given]
34 | O=C(COC(=O)CCCNC(=O)c1ccc(Cl)cc1)Nc1cc(Cl)ccc1Cl | 3.65%
35 | COc1c(Br)cc2c(C)c(C(=O)N3CCOCC3)oc2c1Br | 1.57% [setting not given]
36 | CCC1C/C(=C/c2cccs2)C(=O)/C(=C/c2cccs2)C1 (centres undefined) | 6.29%
37 | CCc1nc(Nc2ccc3nccnc3c2)c2oc3ccccc3c2n1 | 13.2%
38 | Oc1c(Cl)cc(Cl)c(Cl)c1Cc1c(O)c(Cl)cc(Cl)c1Cl | 0.89% [setting not given]
39 | O=C(CCC(=O)OCc1cccc(C(=O)Oc2ccccc2)c1)Nc1cccc2ccccc12 | 2.95% [at 12.5 µM]
40 | O=C1/C(=C/c2ccc3c(c2)OCO3)CCC/C1=C\c1ccc2c(c1)OCO2 | 4.85% [at 50 µM]
41 | CCOC(=O)CSC1=C(C#N)C(c2ccco2)C(C(=O)OCc2ccccc2)=C(C)N1 (centres undefined) | 1.67%
42 | Cc1ccc(S(=O)(=O)c2c(N)n(C)c3nc4ccccc4nc23)cc1 | 4.57%
43 | CCC(C(=O)OCC(=O)Nc1c(Cl)cc(Cl)cc1Cl)c1ccccc1 (centres undefined) | 2.14% [setting not given]
44 | C=CCO/N=C(\C)c1c(O)c(C)c(-c2ccccc2)n(-c2ccccc2)c1=O | 3.26%
45 | COc1ccc2c(c1)CCc1c(C(=O)N3CCc4ccccc4C3)noc1-2 | 1.6% [setting not given]
46 | CCOc1ccc(CN(Cc2ccco2)C(c2cccs2)c2nnnn2C(C)(C)C)cc1 (centres undefined) | 4.45%
47 | Cc1ccc(C(=O)/C=C/c2c(C)nn(-c3ccccc3)c2Cl)cc1 | 7.53%
48 | CCCCC(C(=O)OCC(=O)c1ccc(OC)cc1)N1C(=O)c2ccccc2C1=O (centres undefined) | 4.61%
49 | COc1ccc(C2C=C(c3ccc(Br)cc3)Nc3nc(NS(C)(=O)=O)nn32)cc1 (centres undefined) | 3.37%
50 | CCCNC(=O)OC[C@H]1O[C@H](CCO/N=C/[C@@H](NS(=O)(=O)c2ccc(C)cc2)[C@H](C)/C=C/CC(=O)OC)C=C[C@@H]1Oc1ccc(OC)cc1 | 1.46% [at 50 µM]

Row | Compound | max inhibition
51 | Fc1ccc(CSc2nnc(-c3cc4c(s3)-c3ccccc3CC4)o2)cc1 | 4.57%
52 | O=C(CSc1nc(-c2ccccc2)cs1)Nc1cccc([N+](=O)[O-])c1 | 3.34%
53 | COc1ccc(OC)c(C2C3=C(N=c4s/c(=C\c5cccc(O)c5)c(=O)n42)c2ccccc2CC3)c1 (centres undefined) | 2.51% [setting not given]
54 | CCCC(C(=O)n1nc(C)cc1C)C(NS(=O)(=O)c1ccc(C)cc1)c1ccccc1 (centres undefined) | 2.29% [at 1.563 µM]
55 | O=C(NCc1ccccc1)[C@H]1C[C@@H]1[C@H](NP(=O)(c1ccccc1)c1ccccc1)c1ccccc1 | 2.82%
56 | COC(=O)c1ccc(C2C(Oc3ccccc3C)C(=O)N2CCc2ccc(OC)c(OC)c2)cc1 (centres undefined) | 3.17%
57 | CC1CCN(C(=S)c2ccc(-c3ccc(Cl)cc3Cl)o2)CC1 | 4.91%
58 | COc1ccc(/C=C/C(=O)OCC(=O)Nc2cccc(Oc3ccccc3)c2)c(OC)c1 | 3.76%
59 | COc1ccc(C)cc1NC(=O)C(Sc1ccccc1)c1ccccc1 (centres undefined) | 4.82%
60 | NS(=O)(=O)c1ccc(NC(=S)NC(=O)c2cccc(Br)c2)cc1 | 2.4% [at 1.563 µM]
61 | COc1ccc(C(=O)NC(=S)Nc2ccc(N3CCCC3)cc2)cc1OC | 1.3% [setting not given]
62 | C=CCc1ccccc1OCC(=O)N/N=C/c1ccccc1OCC | 1.41%
63 | Clc1ccccc1CSc1nnc(-c2ccco2)c(-c2ccco2)n1 | 7.87%
64 | O=C(NCc1ccccc1)C1=C[C@@H](C2CCCCC2)C[C@@H](OCc2ccc(CO)cc2)O1 | 5.02%
65 | CCOC(=O)c1c(C)nc2c(c1C)c(=O)oc1ccccc12 | 1.3% [at 25 µM]
66 | Cc1cccc(N2CCN(C(=O)c3cnn4c(C(F)F)cc(-c5ccccc5)nc34)CC2)c1C | 2.51%
67 | Cc1ccc(CCC(=O)Nc2ncc(Cc3cc(Cl)ccc3Cl)s2)o1 | 2.81%
68 | O=C(CSCc1ccc(Br)cc1)Nc1ccc(S(=O)(=O)N2CCCCCC2)cc1 | 2.51%
69 | COC(=O)CCSc1cc([N+](=O)[O-])cc2c1c(C1OCCS1)nn2-c1ccccc1 (centres undefined) | 4.89% [at 12.5 µM]
70 | COc1ccc(OCCCn2cccc2/C=C2/C(=N)N3OC(C)=CC3=NC2=O)cc1 | 3.93%
71 | O=[N+]([O-])c1ccc2oc(-c3cccc(O)c3)nc2c1 | 5.09% [at 25 µM]
72 | CC(C)=CCCC1(C)C=Cc2c(ccc3c2[nH]c2cc(O)c(C)cc23)O1 (centres undefined) | 2.74%
73 | Cc1ccc(C(=O)c2c(NC(=O)c3ccccc3)sc(C)c2C)cc1 | 2.97% [setting not given]
74 | CSc1ccccc1-c1nnc(-c2ccc(Cl)cc2)o1 | 2.32% [at 50 µM]
